According to PubChem BioAssay (NCATS):
“And” between values parts separate entries of the source, which are not always exact repeats. Identical values can stand only once. Records with an inconclusive call do not appear. A structure can be active in one record and inactive in another. The source made the active and inactive calls. The call rests on the fitted dose curve; in most records, active means well fitted curve in the direction sought with a large enough effect; inconclusive means small, poorly fitted or top-dose-only effect, or another doubt; inactive means no such curve, though single readings can be large; an effect the other way counts as inactive or inconclusive.

Key:
CRL-7250 = normal cell line; assay: Cytotoxic Profiling of Annotated Libraries Using Quantitative High-Throughput Screening (AID 1296008); conditions: Five cell lines viability, CellTiter-Glo ATP luminescence, 48-72 h; max response: stronger effect = lower value; further: nearly all actives have a fitted effect of over 60% in size; further: potency means the concentration at half of the fitted maximal effect; on max response: on the % scale 0 is the no-effect control and ±100 the full control effect
Outline: (§1)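 Cytotoxicity was measured as CellTiter-Glo ATP luminescence, read after 10 min at room temperature. Compound treatment of the cells lasted 48 or 72 hr at 37 degrees Celsius in a qHTS format.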

KB-3-1 = assay: as above; conditions: Five cell lines viability, CellTiter-Glo ATP luminescence, 48-72 h; max response: stronger effect = lower value
Outline: as §1

MCC-13 = assay: qHTS assay to identify novel small-molecules to repurpose for Merkel cell carcinoma treatment (AID 1296009); conditions: MCC and control cell lines, CellTiter-Glo viability, 72 h; series mostly up to 46 µM; further: nearly all actives have a fitted effect of over 60% in size; further: potency means the concentration at half of the fitted maximal effect
Outline: (§2)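 After compound transfer in DMSO, plates were kept 72 hr at 37 degree celsius. Luminescent ATP signal from CellTiter-Glo served as viability measure, normalized against DMSO and no-cell controls.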

MCC-26 = assay: as above; conditions: MCC and control cell lines, CellTiter-Glo viability, 72 h; series mostly up to 46 µM
Outline: as §2

MKL-1 = assay: as above; conditions: MCC and control cell lines, CellTiter-Glo viability, 72 h; series mostly up to 46 µM
Outline: as §2

WaGa = assay: as above; conditions: MCC and control cell lines, CellTiter-Glo viability, 72 h; series mostly up to 46 µM
Outline: as §2

HaCat [1] = assay: Cytotoxic Profiling of Annotated Libraries Using Quantitative High-Throughput Screening (AID 1296008); conditions: Five cell lines viability, CellTiter-Glo ATP luminescence, 48-72 h; max response: stronger effect = lower value; further: nearly all actives have a fitted effect of over 60% in size; further: potency means the concentration at half of the fitted maximal effect; on max response: on the % scale 0 is the no-effect control and ±100 the full control effect
Outline: as §1

NIH3T3 [2] = assay: as above; conditions: Five cell lines viability, CellTiter-Glo ATP luminescence, 48-72 h; max response: stronger effect = lower value
Outline: as §1

HACAT [3] = assay: qHTS assay to identify novel small-molecules to repurpose for Merkel cell carcinoma treatment (AID 1296009); conditions: MCC and control cell lines, CellTiter-Glo viability, 72 h; at 44.8 µM (top of the series) unless noted; further: nearly all actives have a fitted effect of over 60% in size; further: potency means the concentration at half of the fitted maximal effect
Outline: as §2

MKL-2 = assay: as above; conditions: MCC and control cell lines, CellTiter-Glo viability, 72 h; series mostly up to 46 µM
Outline: as §2

UISO = assay: as above; conditions: MCC and control cell lines, CellTiter-Glo viability, 72 h; series mostly up to 46 µM
Outline: as §2

C33A = assay: Primary qHTS to identify gynecologic anti-cancer compounds using libraries of approved drugs and bioactive compounds (AID 1345084); conditions: Gynecologic cancer cell panel viability, ATPlite luminescence, 48 h; series mostly up to 57.5 µM; further: on the % scale 0 is the no-effect control and ±100 the full control effect; nearly all actives have a fitted effect of over 55% in size
Outline: (§3)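 Five-point cytotoxicity, 48 h drug exposure at 37 C, 5% CO2, on cells seeded 16 h beforehand. ATP content read by ATPlite luminescence.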

CAOV3 = assay: as above; conditions: Gynecologic cancer cell panel viability, ATPlite luminescence, 48 h; series mostly up to 57.5 µM
Outline: as §3

HEK293 = assay: Cytotoxic Profiling of Annotated Libraries Using Quantitative High-Throughput Screening (AID 1296008); conditions: Five cell lines viability, CellTiter-Glo ATP luminescence, 48-72 h; max response: stronger effect = lower value; further: nearly all actives have a fitted effect of over 60% in size; further: potency means the concentration at half of the fitted maximal effect; on max response: on the % scale 0 is the no-effect control and ±100 the full control effect
Outline: as §1

TAB109 = assay: qHTS profiling for inhibitors of Plasmodium falciparum proliferation (AID 504749); conditions: P. falciparum in erythrocytes, SYBR Green DNA, 72 h; series mostly up to 28.7 µM
Outline: (§4)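 Three-day growth assay of blood-stage parasites in erythrocytes (0.3% parasitemia, 2.5% hematocrit) at 37 C, 5% CO2, quantified by SYBR Green DNA staining after overnight detergent lysis.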

TAB113 = assay: as above; conditions: P. falciparum in erythrocytes, SYBR Green DNA, 72 h; series mostly up to 28.7 µM
Outline: as §4

TAB165 = assay: as above; conditions: P. falciparum in erythrocytes, SYBR Green DNA, 72 h; series mostly up to 28.7 µM
Outline: as §4

NIH3T3 [4] = assay: qHTS assay to identify novel small-molecules to repurpose for Merkel cell carcinoma treatment (AID 1296009); conditions: MCC and control cell lines, CellTiter-Glo viability, 72 h; at 44.8 µM (top of the series) unless noted; further: nearly all actives have a fitted effect of over 60% in size; further: potency means the concentration at half of the fitted maximal effect
Outline: as §2

Cc1ccc(C(C)(O)c2nc3ccccc3s2)c(C)c1 (stereo not given)
inactive: max response (CRL-7250) 0.7% | max response (KB-3-1) 4.83% | Potency (MCC-13) | Potency (MCC-26)
active: Potency (MKL-1) 16.6 µM | Potency (WaGa) 7.43 µM

CCC(=O)NC[C@H](Cc1ccc(OCCc2nc(-c3ccccc3)oc2C)cc1)NC(C)=CC(=O)c1ccc(C(F)(F)F)cc1
inactive: max response (CRL-7250) -13.2% | outcome (KB-3-1) | Potency (MCC-13)
active: Potency (MKL-1) 7.43 µM | Potency (WaGa) 4.69 µM

Cc1cccc(Nc2nc(-c3ccncc3)cs2)c1
active: Potency (NIH3T3 [2]) 11.8 µM and 7.31 µM | Potency (UISO) 0.935 µM
inactive: max response (CRL-7250) -0.257% | outcome (HaCat [1]) | outcome (HACAT [3]) | Potency (MCC-13) | Potency (MCC-26) | Potency (MKL-1) | Potency (MKL-2) | Potency (WaGa) | Potency (C33A) | Potency (CAOV3)

CCCCCNC(=O)N1CCC(CN(Cc2ccc(Cl)cc2)Cc2ccc([N+](=O)[O-])s2)C1 (stereo not given)
inactive: max response (CRL-7250) -21% | max response (HaCat [1]) 2.36% | max response (NIH3T3 [2]) -17.3% | Potency (MCC-13) | Potency (MCC-26) | Potency (MKL-1) | Potency (UISO) | Potency (WaGa)

CN(C)Cc1cccc(N=C(c2ccccc2)c2c(O)[nH]c3cc(C(=O)N(C)C)ccc23)c1
active: Potency (CRL-7250) 20.9 µM | Potency (NIH3T3 [2]) 13.2 µM
inactive: max response (HaCat [1]) -49.2% | max response (KB-3-1) -15% | Potency (MCC-13) | Potency (MKL-1) | Potency (WaGa)

Cc1cc(OCCCc2c(C(=O)O)n(Cc3cccnc3)c3c(-c4c(COc5ccc(N6CCN([S+](C)(=O)[O-])CC6)cc5)nn(C)c4C)cccc23)cc(C)c1Cl
inactive: max response (CRL-7250) -16.6% | max response (HaCat [1]) -19.1% | max response (NIH3T3 [2]) -3.92% | Potency (MCC-13) | Potency (MCC-26) | Potency (MKL-1) | Potency (MKL-2) | Potency (UISO) | Potency (WaGa)

N#CC(=C(N)Sc1ccccc1N)C(C#N)=C(N)Sc1ccccc1N
active: Potency (UISO) 1.05 µM
inactive: max response (CRL-7250) -7.68% | max response (NIH3T3 [2]) -4.19% | Potency (MCC-13) | Potency (MCC-26) | Potency (MKL-1) | Potency (WaGa)

Nc1ncnc2c1nc(Cl)n2[C@@H]1O[C@H](CO)[C@@H](O)[C@@H]1O
active: Potency (HaCat [1]) 14.8 µM | Potency (NIH3T3 [2]) 26.4 µM
inactive: max response (HEK293) 0.527% | Potency (MCC-13)

CC1(C)O[C@H]2C[C@@H]3[C@H]4CCC5=CC(=O)C=C[C@]5(C)[C@@]4(F)[C@@H](O)C[C@]3(C)[C@]2(C(=O)CO)O1
active: Potency (MKL-1) 18.7 µM | Potency (WaGa) 13.2 µM
inactive: outcome (TAB109) | Potency (TAB113) | Potency (TAB165) | max response (CRL-7250) -11.3% | max response (HaCat [1]) -12.9% | max response (KB-3-1) 1.25% | Potency (MCC-13) | Potency (MCC-26) | Potency (UISO)

CNC1CCC(N(Cc2cccc(-c3ccncc3)c2)C(=O)c2sc3c(F)ccc(F)c3c2Cl)CC1 (stereo not given)
active: Potency (HEK293) 13.2 µM and 13 µM
inactive: outcome (HaCat [1]) | outcome (HACAT [3]) | Potency (MCC-13) | Potency (MCC-26) | Potency (WaGa) | Potency (C33A)

CC=CC[C@@H](C)C(=O)[C@H]1C(=O)N[C@@H](C(C)C)C(=O)N(C)CC(=O)N(C)[C@@H](CC(C)C)C(=O)N[C@@H](C(C)C)C(=O)N(C)[C@@H](CC(C)C)C(=O)N[C@@H](C)C(=O)N[C@H](C)C(=O)N(C)[C@@H](CC(C)C)C(=O)N(C)[C@@H](CC(C)C)C(=O)N(C)[C@@H](C(C)C)C(=O)N1C
inactive: max response (CRL-7250) -6.35% | max response (HaCat [1]) -21.7% | max response (KB-3-1) -1.28% | Potency (MCC-13) | Potency (MKL-1) | Potency (MKL-2) | Potency (UISO) | Potency (WaGa)

CC(C)C(=O)Nc1ncc(-c2cc(C(F)F)nn2-c2c(Cl)cccc2Cl)s1
inactive: max response (CRL-7250) -16.9% | max response (HaCat [1]) -19.8% | Potency (MKL-1) | Potency (WaGa) | Potency (C33A) | Potency (CAOV3)

COc1cc2c(cc1OC)CN(CCc1ccc(NC(=O)c3cc(OC)c(OC)cc3NC(=O)c3cnc4ccccc4c3)cc1)CC2
active: Potency (HEK293) 11.4 µM
inactive: max response (HEK293) -20.5% | max response (HaCat [1]) -17.1% | outcome (KB-3-1) | max response (NIH3T3 [2]) -16.8% | Potency (MCC-13) | Potency (MCC-26) | Potency (MKL-1) | Potency (MKL-2) | Potency (UISO) | Potency (WaGa)

O=c1c(-c2ccc(O)cc2)coc2cc(OC3O[C@H](CO)[C@H](O)[C@H](O)[C@H]3O)cc(O)c12 (stereo not given in full)
inactive: max response (CRL-7250) -31.9% | max response (HaCat [1]) -51.1% | Potency (MCC-13) | Potency (MCC-26) | Potency (MKL-1) | Potency (MKL-2) | Potency (WaGa)

O=c1cc(-c2ccccc2)oc2cc(O)c(O)c(O)c12
inactive: max response (HEK293) -21.5% | max response (HaCat [1]) 1.36% | max response (KB-3-1) -0.922% | max response (NIH3T3 [2]) -19.1% | Potency (MCC-13) | Potency (MCC-26) | Potency (MKL-1) | Potency (UISO)

COc1ccc(-n2c(C)c([N+](=O)[O-])c3ccc(O)cc32)cc1
inactive: max response (HEK293) -7.19% | max response (HaCat [1]) -25.5% | max response (KB-3-1) -1.9% | max response (NIH3T3 [2]) 4.92% | Potency (MCC-13) | Potency (MCC-26) | Potency (MKL-1) | Potency (MKL-2) | Potency (UISO) | Potency (WaGa)

Cc1ccc([C@@H]2O[C@H](CO)[C@@H](O)[C@H](O)[C@@H]2O)cc1Cc1ccc(-c2ccc(F)cc2)s1
active: Potency (HEK293) 14.8 µM
inactive: outcome (HaCat [1]) | outcome (KB-3-1) | outcome (NIH3T3 [2]) | outcome (HACAT [3]) | Potency (MCC-13) | Potency (MKL-1) | Potency (MKL-2) | outcome (NIH3T3 [4]) | Potency (UISO) | Potency (WaGa)

Cc1ccn(-c2ccc(-c3ncco3)cc2)c(=O)c1-c1ccc2nc(N)ncc2c1
active: Potency (CRL-7250) 1.66 µM and 5.17 µM | Potency (NIH3T3 [2]) 16.6 µM and 6.51 µM
inactive: max response (HaCat [1]) -12.1% and -22.1% | max response (KB-3-1) 0.602% and 6.68% | Potency (MCC-13) | Potency (MKL-1) | Potency (WaGa) | Potency (CAOV3)
